Tgondii IFNg: T. gondii growth inhibition under IFN-gamma | Toxoplasma gondii growth in IFN-gamma-treated host cells; hits give low values | activity change, negative = inhibition, % (test concentration not listed) | AID 1259416 | 3.8% of 69,000 active; in the data active means activity change below about -70%, passing the limit was not always enough;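 further: host cells are HeLa cells infected with Toxoplasma gondii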
* hit, by the source's call. Many of the other results were omitted from the sample, so hits are more common in it than they were.

SMILES	Tgondii IFNg
CCOC1C2CCC1N(S(=O)(=O)c1ccc(C)cc1)CCO2 (stereo not given)	4.7
O=C(CN1C(=O)CCc2cc(S(=O)(=O)N3CCCC3)ccc21)Nc1cccc(Br)c1	-108.3*
COc1cc(N2CCC(N3CCN(C)CC3)CC2)ccc1Nc1ncc(Cl)c(Nc2ccccc2S(=O)(=O)C(C)C)n1	-83.1*
O=C(NCc1cccc(Cl)c1)c1c(O)c2cccnc2n(-c2cccc(F)c2)c1=O	71.7
O=C(NCc1cccnc1)C1CC2CN(Cc3ccccc3)CC1O2 (stereo not given)	7.8
Cc1cccc(NC(=O)Nc2ccc(-c3nc(-c4ccccc4)co3)cc2)c1	5.9
Cc1ccccc1S(=O)(=O)N1CSC[C@@H]1C(=O)NCCc1csc(-c2ccccc2)n1	5.7
CCc1ccc(C(=O)Nc2ccc(-c3nc(Cn4cccn4)c(C)o3)cc2)cc1	-10.7
C=CC(=O)Nc1ccc2ncnc(Nc3cccc(Br)c3)c2c1	-44.6
CC1CCCCN1S(=O)(=O)c1ccc2c(c1)CCC(=O)N2CC(=O)Nc1ccc2c(c1)OCCO2 (stereo not given)	-12.2
CCC(CC)C(=O)Nc1c[nH]c(=O)[nH]c1=O	-6.8
Cc1[nH]n(-c2ccccc2)c(=O)c1C(=O)c1ccccc1	98.3
CCOc1ncccc1C(=O)N[C@H]1C[C@@H](C(=O)OC)N(C)C1	21.8
COc1ccc(-c2nc(C)c(CCNS(=O)(=O)c3c(C)cc(C)cc3C)s2)cc1OC	15.8
COc1c(C)c2c(c(O)c1C/C=C(\C)CCC(=O)OCCN1CCOCC1)C(=O)OC2	-76.1*
Cc1cc(Nc2ccc(C(=O)O)cc2)nc(N)n1	68.2
CNC(=O)c1ccc(-c2nc(CN3CCN(C(=O)c4ccccc4F)CC3)c(C)o2)cc1	39.0
CCOC(=O)C1CCC(CNC(=O)Nc2ccc(-c3nc(-c4cc(C)ccc4C)co3)cc2)CC1 (stereo not given)	4.6
CCOC(=O)c1c(NC(=O)CSc2nc(C)cc(C)n2)sc2c1CCC2	-44.3
COC12CC(COC(=O)c3cncc(Br)c3)CN(C)C1Cc1cn(C)c3cccc2c13 (stereo not given)	-61.0
COc1cccc(CNC(=O)N2CCc3nc(-c4ccccc4)sc3C2)c1	32.7
Cc1nn(C(=O)Nc2cccc(Cl)c2)c(C)c1Cc1csc2ccc(Cl)cc12	-84.9*
CCN1CCC2(CC1)OC(=O)C(C)=C2C(=O)Nc1ccc2c(c1)OCO2	124.4
COc1ccc(C2CC(=O)Nc3c2c(-c2ccccc2)nn3C)cn1 (stereo not given)	10.5
CC(C)CN1C(=O)CCc2cc(NC(=O)c3ccc4c(c3)OCO4)ccc21	-76.7*
SMILES	Tgondii IFNg
Cc1noc(C)c1S(=O)(=O)N1CCCC1c1cc(CCOc2ccccc2F)[nH]n1 (stereo not given)	-12.5
COc1ccc(OC)c(NC(=O)c2cncc(NS(=O)(=O)c3ccc(Br)cc3)c2)c1	19.1
O=C(NCCc1c[nH]c2ccccc12)C1CCCN(c2nnc(N3CCCC3=O)s2)C1 (stereo not given)	18.9
Cc1cc(C)c(NC(=O)Cn2c(=O)cc(-c3nc(C4CC4)no3)c3ccccc32)c(C)c1	-26.6
COc1ccc(CCC(=O)N2CCC3(CC2)Nc2ccc(Cl)cc2-n2cccc23)cc1	-97.1*
CN(C)C(=O)Cn1ccc(C2CCNc3ccccc32)n1 (stereo not given)	-41.8
CS(=O)(=O)N1CC[C@@H]2C[C@@H](C(=O)N3CCCCO3)O[C@H]2C1	-42.1
CN(C)C(=O)CN1CCC2(CCCN2Cc2cnn(C)c2)CC1	-55.1
COCCC(=O)N1CC2CN(Cc3ccc[nH]3)CC2C1 (stereo not given)	68.0
CN(C)CCn1c2c(ccc1=O)CC(NC(=O)N1CCCC1)CC2 (stereo not given)	0.5
O=C(c1ccccc1)c1ccc2[nH]c(=S)[nH]c2c1	-94.0*
COc1ccc(-c2ccccc2[C@H]2[C@@H](C#N)N(C(=O)NC(C)C)[C@H]2CO)cc1	-12.0
Cc1ccccc1CNC(=O)Cn1ncc2c(N3CCCCCC3)ncnc21	102.8
COc1ccc(Br)cc1-c1nc(Cn2nnc(C(=O)Nc3c(C)cc(C)cc3C)c2C)c(C)o1	189.5
